This is an account of results in the supplement of paper PMC6522484.

± gives the standard deviation of the averaged measurements.

The test system of experiment [1] is DLD1. The experiment in a line: cell viability (CellTiter-Glo) relative to plate median (fraction of plate median); higher = more viable cells. As to conditions: 5 µM; treatment time 24 h; reporter: 7TFP. In outline: (§1)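 Stable lentiviral TCF/Wnt firefly luciferase reporters (7TFP or TCF4/Wnt) were present in the colorectal cancer cell lines used. These cells received library compounds at a final 5 µM for 24 h, and parallel plates were read for firefly luciferase or CellTiterGlo luminescence. Each well was normalised to the plate median, and the value reported is the mean of two independent replicates.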
For orientation: ATP-based viability assays read luminescence as a measure of living cells.

Experiment [2] deals with HCT116. The experiment is described as above. Conditions: 5 µM; treatment time 24 h; reporter: TCF4/Wnt. In outline:
as §1

In experiment [3] the test system is SW480. The description is as above. Conditions: 5 µM; treatment time 24 h; reporter: 7TFP. The gist of the method:
as §1

In experiment [4] the test system is DLD1. In words: TCF/Wnt firefly luciferase reporter signal relative to plate median (fraction of plate median); higher = higher Wnt reporter signal. Conditions: 5 µM; treatment time 24 h; reporter: 7TFP. In outline: as §1
For orientation: Reporter assays use an easily measured gene product as a stand-in for the process of interest.

Experiment [5] has as its system SW480. The experiment is described as above. As to conditions: 5 µM; treatment time 24 h; reporter: 7TFP. The gist of the method:
as §1

Consider `c1ccc(CN(CC2=NCCN2)c2ccccc2)cc1`, for which the results for the cell viability in experiment [1], in experiment [2] and in experiment [3] were 0.9805 ± 0.0092, 1.03 ± 0.055 and 1.08 ± 0.021, respectively. In addition, the “TCF/Wnt firefly luciferase reporter signal” value in experiment [4] was 1.18 ± 0.05; in experiment [5], 1.06 ± 0.096.
In the case of `CN1[C@@H]2CC[C@H]1C[C@@H](OC(c1ccccc1)c1ccccc1)C2`, the values for the cell viability in experiment [1], in experiment [2] and in experiment [3] were 1.03 ± 0.014, 1.12 ± 0.014 and 1.05 ± 0.05, respectively. The “TCF/Wnt firefly luciferase reporter signal” value in experiment [4] worked out at 0.929 ± 0.16; in experiment [5], 0.982 ± 0.12.
In the case of `O=C1CC2(CCCC2)CC(=O)N1CCCCN1CCN(c2ncccn2)CC1`, the cell viability in experiment [1] is 1.02 ± 0.028; in experiment [2], 0.895 ± 0.14; in experiment [3], 0.995 ± 0.021. In addition, the results for the “TCF/Wnt firefly luciferase reporter signal” value in experiment [4] and in experiment [5] were 1.07 ± 0.078 and 1.08 ± 0.021, respectively.
Turning to `O=[N+]([O-])c1cccc2c(Br)[nH]nc12`, the results for the cell viability in experiment [1], in experiment [2] and in experiment [3] were 0.994 ± 0.0057, 1.02 ± 0.021 and 0.957 ± 0.034, respectively. For the same molecule, the “TCF/Wnt firefly luciferase reporter signal” value in experiment [4] amounted to 0.984 ± 0.037; in experiment [5] it was 0.967 ± 0.13.
For the molecule `Cc1scc2c1N(C(=O)CN1CCN(C)CC1)c1ccccc1NC2=O`, the cell viability in experiment [1] worked out at 1.03 ± 0.073; in experiment [2] it was 1 ± 0.071; in experiment [3], 0.996 ± 0.034. Besides, the “TCF/Wnt firefly luciferase reporter signal” value was found to be 0.984 ± 0.052 in experiment [4] and 0.954 ± 0.04 in experiment [5].
Regarding `CC(=O)Oc1cc2c(c(C)c1OC(C)=O)CC=C1[C@@]2(C)CC[C@@]2(C)C3C[C@](C)(C(=O)O)CC[C@]3(C)CC[C@]12C` (stereo not given in full), the cell viability in experiment [1] is 0.903 ± 0.12; in experiment [2], 0.958 ± 0.16; in experiment [3], 0.953 ± 0.081. For the same molecule, the “TCF/Wnt firefly luciferase reporter signal” value in experiment [4] turned out to be 0.869 ± 0.064; in experiment [5] it was 0.898 ± 0.12.
Turning to `CN(C)CCc1c[nH]c2ccc(C[C@H]3COC(=O)N3)cc12`, the cell viability in experiment [1] came out at 0.931 ± 0.059; in experiment [2], 1.08 ± 0.078; in experiment [3], 1.04 ± 0.014. For the same molecule, the “TCF/Wnt firefly luciferase reporter signal” value in experiment [4] is 1.03 ± 0.021; in experiment [5], 0.95 ± 0.069.
With `O=c1oc2ccccc2cc1O`, the results for the cell viability in experiment [1], in experiment [2] and in experiment [3] were 0.992 ± 0.04, 0.955 ± 0.013 and 1.03 ± 0.021, respectively. Besides, the results for the “TCF/Wnt firefly luciferase reporter signal” value in experiment [4] and in experiment [5] were 0.765 ± 0.016 and 0.911 ± 0.14, respectively.
In the case of `C/C=C(/C(=C/C)c1ccc(O)cc1)c1ccc(O)cc1`, the cell viability was found to be 0.987 ± 0.018 in experiment [1], 0.997 ± 0.061 in experiment [2] and 1 ± 0.015 in experiment [3]. Also, the “TCF/Wnt firefly luciferase reporter signal” value in experiment [4] came to 1.07 ± 0.15; in experiment [5], 1.09 ± 0.071.
In the case of `O=C1C=C2CC3(O)COc4c(ccc(O)c4O)C3=C2C=C1O` (stereo not given), the cell viability in experiment [1] came to 0.988 ± 0.073; in experiment [2], 1.04 ± 0.065; in experiment [3], 1.06 ± 0.13. Besides, the “TCF/Wnt firefly luciferase reporter signal” value in experiment [4] was 0.943 ± 0.081; in experiment [5] it was 1.05.
On the same counts, the results for `COC(=O)c1c(OC)cc2c(c1C)Oc1c(Cl)c(OC(C)=O)c(Cl)c(C)c1C(=O)O2` are 0.935 ± 0.028, 1.02 ± 0.088, 0.9875 ± 0.0064, 1.03 ± 0.042 and 0.968 ± 0.02.
In the case of `C[C@]12CC[C@H]3C(=CCc4cc(O)ccc43)[C@@H]1CCC2=O`, the figures for the cell viability in experiment [1], in experiment [2] and in experiment [3] were 0.902 ± 0.086, 0.869 ± 0.16 and 1.01 ± 0.031, respectively. For the same molecule, the results for the “TCF/Wnt firefly luciferase reporter signal” value in experiment [4] and in experiment [5] were 1.07 ± 0.25 and 0.98 ± 0.057, respectively.
`Cn1c([N+](=O)[O-])cnc1COC(N)=O`: the cell viability in experiment [1] worked out at 0.999 ± 0.072; in experiment [2], 1.07 ± 0.071; in experiment [3] it was 1.03 ± 0.014. The “TCF/Wnt firefly luciferase reporter signal” value stood at 1.05 ± 0.028 in experiment [4] and 0.996 ± 0.12 in experiment [5].
As to `C[C@@H]1O[C@@H](O[C@H]2[C@H](O[C@H]3CC[C@@]4(C)[C@@H](CC[C@]5(C)[C@@H]4CC=C4[C@@H]6CC(C)(C)CC[C@]6(C(=O)O)CC[C@]45C)[C@]3(C)CO)OC[C@H](O)[C@@H]2O)[C@H](O)[C@H](O)[C@H]1O`, the cell viability is 1.04 ± 0.062 in experiment [1], 1.05 ± 0.1 in experiment [2] and 1.03 ± 0.098 in experiment [3]. In addition, the results for the “TCF/Wnt firefly luciferase reporter signal” value in experiment [4] and in experiment [5] were 1.04 ± 0.014 and 1.06 ± 0.064, respectively.
